Experimental data published in PubChem BioAssay (NCATS).
“And” between values parts separate entries of the source, which are not always exact repeats. Identical values can stand only once. Inconclusive results are not listed. Some structures have more than one record in an assay (separate samples or runs), and their calls can disagree. The source made the active and inactive calls. Calls follow the shape of the dose curve; as a rule, active = well fitted inhibition curve with a large enough effect; inconclusive = small, poorly fitted or top-dose-only effect; inactive = flat fitted curve, though single readings scatter.

Legend:
CRL-7250 = normal cell line; test: Cytotoxic Profiling of Annotated Libraries Using Quantitative High-Throughput Screening (AID 1296008); conditions: Five cell lines viability, CellTiter-Glo ATP luminescence, 48-72 h; max response: hits give low values
How it was run: (§1)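 Compounds were pin-transferred onto cells and incubated 48 or 72 hr at 37 degree Celsius, 95% humidity. CellTiter-Glo was added, plates sat 10 min at room temperature, then ATP-coupled luminescence was imaged as the viability read-out.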

HEK293 = test: as above; conditions: Five cell lines viability, CellTiter-Glo ATP luminescence, 48-72 h; max response: hits give low values
How it was run: as §1

HaCat [1] = test: as above; conditions: Five cell lines viability, CellTiter-Glo ATP luminescence, 48-72 h; max response: hits give low values
How it was run: as §1

KB-3-1 = test: as above; conditions: Five cell lines viability, CellTiter-Glo ATP luminescence, 48-72 h; max response: hits give low values
How it was run: as §1

NIH3T3 = test: as above; conditions: Five cell lines viability, CellTiter-Glo ATP luminescence, 48-72 h; max response: hits give low values
How it was run: as §1

MCC-13 = test: qHTS assay to identify novel small-molecules to repurpose for Merkel cell carcinoma treatment (AID 1296009); conditions: MCC and control cell lines, CellTiter-Glo viability, 72 h; series mostly up to 46 µM
How it was run: (§2)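 Cells exposed to NPC (8-point) and MIPE (11-point) compound dilutions for 72 hr at 37 degree celsius; viability read by CellTiter-Glo luminescence, normalized to no-cell and DMSO in-plate controls.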

MCC-26 = test: as above; conditions: MCC and control cell lines, CellTiter-Glo viability, 72 h; series mostly up to 46 µM
How it was run: as §2

HACAT [2] = test: as above; conditions: MCC and control cell lines, CellTiter-Glo viability, 72 h; series mostly up to 44.8 µM
How it was run: as §2

MKL-1 = test: as above; conditions: MCC and control cell lines, CellTiter-Glo viability, 72 h; series mostly up to 46 µM
How it was run: as §2
% is scaled to controls: 0 for no effect and ±100 for the full control effect; potency is read from the fitted curve at half-maximal effect.
Also: nearly all actives have a fitted effect of over 60% in size.

CC1(C)CC(=O)c2c(C(F)(F)F)nn(-c3ccc(C(N)=O)c(NC4CCC(OC(=O)CN)CC4)c3)c2C1 (stereo not drawn)
active: Potency (CRL-7250) 469 nM and 231 nM | Potency (HEK293) 118 nM and 58 nM | Potency (HaCat [1]) 2.35 µM and 517 nM | Potency (KB-3-1) 0.105 µM | Potency (NIH3T3) 418 nM and 366 nM

OCCCNc1cc(-c2ccnc(Nc3cccc(Cl)c3)n2)ccn1
active: Potency (CRL-7250) 46.9 nM and 146 nM | Potency (HEK293) 209 nM and 231 nM | Potency (HaCat [1]) 105 nM and 820 nM | Potency (KB-3-1) 118 nM and 206 nM | Potency (NIH3T3) 166 nM and 580 nM

COc1ccc(C=Cc2cc(OC)c(OC)c(OC)c2)cc1O
active: Potency (KB-3-1) 0.001 µM
inactive: max response (CRL-7250) -82.4% | max response (HEK293) -79.1% | max response (HaCat [1]) -0.114% | max response (NIH3T3) -49.1% | Potency (MCC-13) | Potency (MCC-26)

COc1ccc(CC2SC(=O)NC2=O)cc1C(=O)NCc1ccc(C(F)(F)F)cc1 (stereo not drawn)
active: Potency (CRL-7250) 11.8 µM
inactive: max response (HEK293) -1.55% | outcome (HaCat [1]) | max response (KB-3-1) -9.05% | max response (NIH3T3) 2.55% | Potency (HACAT [2]) | Potency (MCC-13) | Potency (MCC-26) | Potency (MKL-1)

Cc1nc2cnc3ccc(C#Cc4cccnc4)cc3c2n1-c1ccc(C(C)(C)C#N)cc1
active: Potency (CRL-7250) 0.0469 µM | Potency (HEK293) 0.0743 µM | Potency (HaCat [1]) 1.18 µM | Potency (KB-3-1) 0.0935 µM | Potency (NIH3T3) 0.148 µM

O=C(Nc1ncc(-c2cc(C(F)F)nn2-c2c(Cl)cccc2Cl)s1)C1CC1
inactive: max response (HaCat [1]) -7.36% and -20.3%
active: Potency (CRL-7250) 1.48 µM and 3.66 µM | Potency (HEK293) 1.05 µM | Potency (KB-3-1) 590 nM and 820 nM | Potency (NIH3T3) 1.18 µM and 1.46 µM

Cc1ccc(C(N)=O)cc1Nc1nccc(-c2cn(C(C)C)c3cnccc23)n1
active: Potency (CRL-7250) 11.6 µM | Potency (HEK293) 6.51 µM | Potency (HaCat [1]) 23.5 µM | Potency (KB-3-1) 5.8 µM | Potency (NIH3T3) 10.5 µM

CC(=O)Nc1nc(C)c(-c2ccc(Cl)c(S(=O)(=O)NCCO)c2)s1
active: Potency (CRL-7250) 1.66 µM and 13 µM | Potency (HEK293) 4.18 µM and 11.6 µM | Potency (HaCat [1]) 6.51 µM | Potency (KB-3-1) 9.35 µM | Potency (NIH3T3) 3.32 µM and 2.59 µM

Cc1nc(N)ncc1-c1nc(N2CCOCC2)c2sc(C(C)(C)O)cc2n1
inactive: Potency (MCC-13)
active: Potency (CRL-7250) 2.59 µM | Potency (HEK293) 1.18 µM and 1.3 µM | Potency (HaCat [1]) 41.8 nM and 130 nM | Potency (KB-3-1) 3.66 µM | Potency (NIH3T3) 1.87 µM and 920 nM

Nc1ncnc2c1c(-c1cnc3[nH]ccc3c1)nn2C1CCCC1
active: Potency (CRL-7250) 118 nM and 920 nM | Potency (HEK293) 1.48 µM and 2.59 µM | Potency (HaCat [1]) 2.64 µM and 1.84 µM | Potency (KB-3-1) 1.66 µM and 4.61 µM | Potency (NIH3T3) 83.3 nM and 517 nM | Potency (MCC-13) 4.18 µM | Potency (MCC-26) 10.5 µM

c1ccc2c(CCNc3ccc(Nc4ccncc4)cc3)c[nH]c2c1
active: Potency (CRL-7250) 10.5 µM | Potency (HEK293) 1.05 µM and 2.31 µM | Potency (HaCat [1]) 11.8 µM | Potency (KB-3-1) 23.5 µM | Potency (NIH3T3) 16.6 µM and 11.6 µM | Potency (MCC-13) 20.9 µM | Potency (MKL-1) 9.35 µM
inactive: max response (HaCat [1]) 2.65%

CNC(=O)c1ccccc1Nc1nc(Nc2ccc(N3CCOCC3)cc2OC)ncc1Cl
active: Potency (CRL-7250) 7.43 µM and 4.11 µM | Potency (HEK293) 3.32 µM | Potency (HaCat [1]) 2.96 µM and 2.31 µM | Potency (KB-3-1) 2.64 µM and 1.3 µM | Potency (NIH3T3) 1.05 µM

CC(C)(C)OC(=O)Nc1ccc(-c2cc(C(=O)NCCCCCCC(=O)NO)no2)cc1
active: Potency (CRL-7250) 16.6 µM | Potency (HEK293) 7.43 µM | Potency (HaCat [1]) 20.9 µM | Potency (KB-3-1) 8.33 µM | Potency (NIH3T3) 14.8 µM | Potency (MCC-13) 11.8 µM | Potency (MCC-26) 18.7 µM

Cn1c(=O)n(-c2ccc(C(C)(C)C#N)cc2)c2c3cc(-c4cnc5ccccc5c4)ccc3ncc21
active: Potency (CRL-7250) 259 nM and 235 nM | Potency (HEK293) 326 nM and 26.4 nM | Potency (KB-3-1) 731 nM and 16.6 nM | Potency (NIH3T3) 580 nM and 46.9 nM
inactive: outcome (HaCat [1]) | Potency (HACAT [2]) | Potency (MKL-1)

O=C(c1ccc(Nc2nccc(-c3cc4ccccc4s3)n2)cc1)N1CCC(N2CCCC2)CC1
active: Potency (CRL-7250) 14.8 µM | Potency (HEK293) 5.26 µM | Potency (HaCat [1]) 23.5 µM | Potency (KB-3-1) 9.35 µM | Potency (NIH3T3) 26.4 µM and 23.1 µM

CC(C)(C)c1cc(NC(=O)Nc2ccc(-c3cn4c(n3)sc3cc(OCCN5CCOCC5)ccc34)cc2)no1
active: Potency (HEK293) 1.18 µM and 5.8 µM
inactive: max response (CRL-7250) -10.2% and -19.2% | outcome (HaCat [1]) | max response (KB-3-1) 4.76% and -14.7% | max response (NIH3T3) -25.4% | outcome (NIH3T3) | Potency (HACAT [2]) | Potency (MCC-13) | Potency (MKL-1)

CC(=O)c1c(C)c2cnc(Nc3ccc(N4CCNCC4)cn3)nc2n(C2CCCC2)c1=O
inactive: max response (CRL-7250) -3.02% | max response (HEK293) -2.77% | max response (HaCat [1]) 1.14% | max response (KB-3-1) -7.2% | max response (NIH3T3) 3.53% | Potency (MCC-13) | Potency (MCC-26)

Cc1cc(Nc2cc(N3CCN(C)CC3)nc(C=Cc3ccccc3)n2)n[nH]1
active: Potency (CRL-7250) 5.4 µM | Potency (HEK293) 7.62 µM | Potency (HaCat [1]) 2.7 µM | Potency (KB-3-1) 3.03 µM | Potency (NIH3T3) 6.05 µM | Potency (MCC-13) 9.59 µM

Cn1cc(-c2[nH]c3cc(NC(=O)[C@H](N)C4CCCCC4)cc4c3c2C=NNC4=O)cn1
inactive: max response (HaCat [1]) -8.38%
active: Potency (CRL-7250) 1.87 µM and 2.59 µM | Potency (HEK293) 3.32 µM and 5.8 µM | Potency (KB-3-1) 5.9 µM and 4.11 µM | Potency (NIH3T3) 14.8 µM

Cc1cn2cc(C(=O)N(C)CCO)cc(N[C@@H]3CCOc4cccc(C)c43)c2n1
inactive: max response (CRL-7250) -0.414% and 0.78% | max response (HEK293) -7.53% and -5.18% | outcome (HaCat [1]) | max response (KB-3-1) -1.9% | outcome (KB-3-1) | outcome (NIH3T3) | Potency (HACAT [2]) | Potency (MCC-13) | Potency (MKL-1)

COC(=O)Nc1ccc(-c2nc(N3CCOCC3)c3cnn(C4CCN(Cc5cccnc5)CC4)c3n2)cc1
active: Potency (CRL-7250) 118 nM and 1.3 µM | Potency (HEK293) 66.2 nM and 1.46 µM | Potency (HaCat [1]) 13.2 µM | Potency (KB-3-1) 132 nM and 1.64 µM | Potency (NIH3T3) 83.3 nM and 920 nM | Potency (MCC-13) 14.8 µM

CC(C)c1cc(C(=O)N2Cc3ccc(CN4CCN(C)CC4)cc3C2)c(O)cc1O
active: Potency (CRL-7250) 0.935 µM | Potency (HEK293) 105 nM and 58 nM | Potency (HaCat [1]) 264 nM and 206 nM | Potency (KB-3-1) 0.0731 µM | Potency (NIH3T3) 418 nM and 291 nM | Potency (MCC-13) 0.469 µM

NC1(Cc2ccc(Cl)cc2)CCN(c2ncnc3[nH]ccc23)CC1
active: Potency (CRL-7250) 13.2 µM | Potency (HEK293) 1.66 µM and 6.51 µM
inactive: max response (HaCat [1]) -10.8% | max response (KB-3-1) -6.56% | max response (NIH3T3) 0.262% | Potency (MCC-13) | Potency (MCC-26)

N#Cc1c(O)c2c(-c3ccc(-c4ccccc4O)cc3)csc2[nH]c1=O
inactive: max response (CRL-7250) -0.58% and 1.34% | max response (HEK293) 3.13% and -14.8% | outcome (HaCat [1]) | outcome (KB-3-1) | max response (NIH3T3) -1.37% | outcome (NIH3T3) | Potency (HACAT [2]) | Potency (MCC-13) | Potency (MCC-26) | Potency (MKL-1)

O=C(NCCS(=O)(=O)c1ccc(C(F)(F)F)cn1)c1ccc(Cl)cc1
inactive: max response (CRL-7250) 2.65% | max response (HEK293) -5.18% | outcome (HaCat [1]) | outcome (KB-3-1) | max response (NIH3T3) 1.91% | Potency (HACAT [2]) | Potency (MCC-13) | Potency (MCC-26) | Potency (MKL-1)

Cc1cc(Nc2nc(N[C@@H](C)c3ccc(F)cc3)c(C#N)cc2F)n[nH]1
active: Potency (CRL-7250) 16.6 µM and 7.31 µM | Potency (HEK293) 2.64 µM and 1.3 µM | Potency (HaCat [1]) 2.59 µM | Potency (KB-3-1) 1.05 µM and 731 nM | Potency (NIH3T3) 3.72 µM and 4.11 µM

Cc1ccc(S(=O)(=O)Nc2cc(Cl)ccc2C(=O)Nc2nc(-c3ccccc3)cs2)cc1
inactive: max response (CRL-7250) 3.55% | outcome (HaCat [1]) | max response (KB-3-1) -7.08% | Potency (HACAT [2]) | Potency (MCC-13) | Potency (MCC-26) | Potency (MKL-1)
active: Potency (HEK293) 11.8 µM

COc1cc2c(cc1-c1c(C)noc1C)ncc1[nH]c(=O)n([C@H](C)c3ccccn3)c12
active: Potency (CRL-7250) 3.26 µM | Potency (HEK293) 5.26 µM and 4.11 µM | Potency (KB-3-1) 16.6 µM | Potency (NIH3T3) 20.9 µM | Potency (MCC-26) 23.5 µM | Potency (MKL-1) 18.7 µM
inactive: max response (HaCat [1]) -12.8%

O=C(Cc1ccc(-c2ccc(OCCN3CCOCC3)cc2)cn1)NCc1ccccc1
active: Potency (CRL-7250) 23.5 nM and 1.3 µM | Potency (HEK293) 14.8 nM and 184 nM | Potency (KB-3-1) 26.4 nM and 731 nM | Potency (MCC-13) 0.0469 µM | Potency (MCC-26) 0.0935 µM
inactive: outcome (HaCat [1]) | Potency (HACAT [2])

COCCOc1ccc2c(c1)ncn2-c1ccc2cccc(N3CCC(N)CC3)c2n1
active: Potency (CRL-7250) 4.69 µM and 8.2 µM | Potency (HEK293) 11.8 µM | Potency (HaCat [1]) 18.7 µM and 16.4 µM | Potency (KB-3-1) 16.6 µM and 11.6 µM | Potency (NIH3T3) 1.48 µM | Potency (MKL-1) 20.9 µM
